According to PubChem BioAssay (Tox21):
Results filed as inconclusive are left out. Where a call stands in place of a potency, no number is given. Unmarked numbers belong to inactive results. Calls of active or inactive are those of the source. Calls come from the whole dose curve; as a rule, active = well fitted curve in the direction sought with a large enough effect in the repeat runs; inconclusive = weak or mixed curves; inactive = no such curve, though single readings can be large; an effect the other way counts as inactive or inconclusive.

Legend:
[1] = molecular target: Cytochrome P450 2D6 (Homo sapiens) (UniProt P10635); assay: Cytochrome P450 Family 2 Subfamily D Member 6 (CYP2D6) small molecule antagonists: luciferase reporter qHTS assay (AID 1671196); note: nearly all actives have a fitted effect of over 50% in size; note: potency is the fitted concentration of half-maximal effect
Chain of Cytochrome P450 2D6 (Homo sapiens) (P10635 whole entry, looked up): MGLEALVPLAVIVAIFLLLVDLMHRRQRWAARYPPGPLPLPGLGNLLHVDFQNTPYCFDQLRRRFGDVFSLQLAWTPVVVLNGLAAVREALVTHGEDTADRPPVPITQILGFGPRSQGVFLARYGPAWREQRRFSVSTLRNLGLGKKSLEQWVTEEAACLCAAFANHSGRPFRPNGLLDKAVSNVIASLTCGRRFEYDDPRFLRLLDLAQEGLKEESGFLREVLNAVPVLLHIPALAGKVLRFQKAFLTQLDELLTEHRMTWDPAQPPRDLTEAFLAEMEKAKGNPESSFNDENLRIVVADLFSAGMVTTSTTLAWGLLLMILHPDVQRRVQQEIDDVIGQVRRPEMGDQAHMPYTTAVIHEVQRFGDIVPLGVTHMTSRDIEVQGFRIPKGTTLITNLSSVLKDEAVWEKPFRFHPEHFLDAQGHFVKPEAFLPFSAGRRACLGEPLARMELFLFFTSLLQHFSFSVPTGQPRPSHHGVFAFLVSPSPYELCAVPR
How it was run: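 CYP2D6 activity was followed as luminescence from its luciferin product after a 1 h NADPH-driven reaction at room temperature. Enzyme-substrate mix and compound were pre-incubated for 10 min, and the signal was read 20 min after adding detection reagent.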

[2] = molecular target: Cytochrome P450 2C19 (Homo sapiens) (UniProt P33261); assay: Cytochrome P450 Family 2 Subfamily C Member 19 (CYP2C19) small molecule antagonists: luciferase reporter qHTS assay (AID 1671197); note: nearly all actives have a fitted effect of over 65% in size; note: potency is the fitted concentration of half-maximal effect
Chain of Cytochrome P450 2C19 (Homo sapiens) (P33261 whole entry, looked up): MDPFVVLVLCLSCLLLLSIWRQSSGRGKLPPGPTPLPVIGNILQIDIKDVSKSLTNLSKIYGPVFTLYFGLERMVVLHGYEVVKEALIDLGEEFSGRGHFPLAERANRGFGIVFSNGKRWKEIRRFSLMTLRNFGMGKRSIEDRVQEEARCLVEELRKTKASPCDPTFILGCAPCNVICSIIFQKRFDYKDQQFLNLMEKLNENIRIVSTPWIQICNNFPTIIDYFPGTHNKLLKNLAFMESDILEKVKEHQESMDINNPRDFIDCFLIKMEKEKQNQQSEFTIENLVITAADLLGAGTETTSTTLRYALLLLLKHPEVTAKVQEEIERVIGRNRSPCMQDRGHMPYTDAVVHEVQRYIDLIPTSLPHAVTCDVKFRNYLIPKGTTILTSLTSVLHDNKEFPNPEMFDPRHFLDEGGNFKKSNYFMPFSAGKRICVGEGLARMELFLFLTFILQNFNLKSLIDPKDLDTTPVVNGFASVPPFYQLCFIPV
How it was run: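 P450-Glo CYP2C19 screening system; proluciferin substrate; DMSO compound stocks; 10 min RT preincubation; NADPH regeneration, 1 h at 37C; luciferin detection reagent, 20 min RT; luminescence as RLU.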

[3] = molecular target: Cytochrome P450 2C9 (Homo sapiens) (UniProt P11712); assay: Cytochrome P450 Family 2 Subfamily C Member 9 (CYP2C9) small molecule antagonists: luciferase reporter qHTS assay (AID 1671198); note: nearly all actives have a fitted effect of over 50% in size; note: potency is the fitted concentration of half-maximal effect
Chain of Cytochrome P450 2C9 (Homo sapiens) (P11712 whole entry, looked up): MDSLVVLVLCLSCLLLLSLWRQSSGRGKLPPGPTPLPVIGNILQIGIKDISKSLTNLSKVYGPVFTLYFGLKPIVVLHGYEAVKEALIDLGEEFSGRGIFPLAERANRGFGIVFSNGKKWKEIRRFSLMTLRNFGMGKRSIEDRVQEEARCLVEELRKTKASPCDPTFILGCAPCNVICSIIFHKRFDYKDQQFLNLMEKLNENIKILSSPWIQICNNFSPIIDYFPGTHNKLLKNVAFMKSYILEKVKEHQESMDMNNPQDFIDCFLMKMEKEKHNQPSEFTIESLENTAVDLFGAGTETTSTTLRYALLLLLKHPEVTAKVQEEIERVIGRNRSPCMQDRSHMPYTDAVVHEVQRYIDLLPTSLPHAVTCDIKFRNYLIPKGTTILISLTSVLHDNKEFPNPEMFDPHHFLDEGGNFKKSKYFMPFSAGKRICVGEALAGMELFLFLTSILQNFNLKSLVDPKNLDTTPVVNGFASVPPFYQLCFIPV
How it was run: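 CYP2C9 activity was measured with a P450-Glo proluciferin substrate. Enzyme–substrate mix was held with compound for 10 min at room temperature, then NADPH regeneration solution was added for 1 h at 37C. Luciferin product was read as luminescence.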

[4] = molecular target: Cytochrome P450 1A2 (Homo sapiens) (UniProt P05177); assay: Cytochrome P450 Family 1 Subfamily A Member 2 (CYP1A2) small molecule antagonists: luciferase reporter qHTS assay (AID 1671199); note: nearly all actives have a fitted effect of over 50% in size; note: potency is the fitted concentration of half-maximal effect
Chain of Cytochrome P450 1A2 (Homo sapiens) (P05177 whole entry, looked up): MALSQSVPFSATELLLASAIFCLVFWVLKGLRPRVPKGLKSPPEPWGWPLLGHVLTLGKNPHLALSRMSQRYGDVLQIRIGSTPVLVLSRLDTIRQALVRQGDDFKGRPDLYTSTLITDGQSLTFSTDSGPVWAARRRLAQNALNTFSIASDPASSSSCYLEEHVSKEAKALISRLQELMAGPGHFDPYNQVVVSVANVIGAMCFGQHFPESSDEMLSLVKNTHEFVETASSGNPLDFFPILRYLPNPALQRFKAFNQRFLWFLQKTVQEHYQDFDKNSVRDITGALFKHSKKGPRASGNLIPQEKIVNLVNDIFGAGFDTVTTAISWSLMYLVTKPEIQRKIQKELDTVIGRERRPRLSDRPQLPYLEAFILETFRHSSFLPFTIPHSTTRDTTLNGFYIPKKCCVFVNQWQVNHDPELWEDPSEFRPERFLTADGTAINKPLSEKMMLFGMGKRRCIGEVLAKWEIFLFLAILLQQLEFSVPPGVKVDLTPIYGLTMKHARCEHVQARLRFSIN
How it was run: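 Luminescence from luciferin formed by CYP1A2 from a proluciferin substrate, read 20 min after detection reagent. Compound was pre-incubated 10 min with enzyme-substrate, and reaction started with NADPH regeneration solution for 1 h at room temperature; furafylline control.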

[5] = molecular target: Voltage-gated inwardly rectifying potassium channel KCNH2 (Homo sapiens) (UniProt Q12809); assay: Human Ether-a-go-go-Related Gene (hERG) channel small molecule antagonists: fluorescence cell-based qHTS assay (AID 1671200);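 note: hERG-expressing U2OS cells given a thallium stimulus after FluxOR II dye loading; series mostly up to about 77 µM; nearly all actives have a fitted effect of over 50% in size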
Chain of Voltage-gated inwardly rectifying potassium channel KCNH2 (Homo sapiens) (Q12809 whole entry, looked up): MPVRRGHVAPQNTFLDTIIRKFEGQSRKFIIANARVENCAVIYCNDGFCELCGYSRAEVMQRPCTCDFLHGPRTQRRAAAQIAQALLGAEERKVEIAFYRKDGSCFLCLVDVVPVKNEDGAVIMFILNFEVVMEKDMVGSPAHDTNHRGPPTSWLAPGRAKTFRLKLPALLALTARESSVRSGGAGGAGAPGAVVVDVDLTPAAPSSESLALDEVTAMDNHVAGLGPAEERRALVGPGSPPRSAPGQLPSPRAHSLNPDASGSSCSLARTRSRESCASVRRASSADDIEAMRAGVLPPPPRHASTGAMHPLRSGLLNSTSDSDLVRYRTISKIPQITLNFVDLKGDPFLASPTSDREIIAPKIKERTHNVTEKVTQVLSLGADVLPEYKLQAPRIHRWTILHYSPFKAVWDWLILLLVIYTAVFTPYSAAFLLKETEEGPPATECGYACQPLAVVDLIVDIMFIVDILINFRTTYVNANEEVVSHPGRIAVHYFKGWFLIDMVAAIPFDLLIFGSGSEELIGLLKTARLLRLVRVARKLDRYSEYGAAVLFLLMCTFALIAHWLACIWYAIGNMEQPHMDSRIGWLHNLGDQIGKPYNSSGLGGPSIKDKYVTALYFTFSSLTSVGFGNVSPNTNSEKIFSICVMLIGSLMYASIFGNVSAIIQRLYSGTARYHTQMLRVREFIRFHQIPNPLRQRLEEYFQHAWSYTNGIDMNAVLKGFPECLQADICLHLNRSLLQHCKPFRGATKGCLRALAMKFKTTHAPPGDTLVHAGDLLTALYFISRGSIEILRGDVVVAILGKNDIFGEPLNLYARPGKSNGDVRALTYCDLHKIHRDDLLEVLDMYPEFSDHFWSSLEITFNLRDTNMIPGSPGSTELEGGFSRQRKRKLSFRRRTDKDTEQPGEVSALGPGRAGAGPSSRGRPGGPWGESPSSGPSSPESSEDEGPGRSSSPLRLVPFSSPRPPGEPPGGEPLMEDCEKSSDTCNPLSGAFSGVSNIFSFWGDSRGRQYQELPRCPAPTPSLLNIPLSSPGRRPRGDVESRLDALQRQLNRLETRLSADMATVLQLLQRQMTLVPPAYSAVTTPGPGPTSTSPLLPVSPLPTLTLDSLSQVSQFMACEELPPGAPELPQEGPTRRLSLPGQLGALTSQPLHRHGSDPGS
How it was run: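 In this thallium-flux screen, overnight-cultured U2OS cells bearing the channel are dye-loaded in darkness for an hour, rested 10 min at room temperature, and then monitored kinetically at 480/540 nm for two minutes post-stimulus.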

[6] = molecular target: Cytochrome P450 3A4 (Homo sapiens) (UniProt P08684); assay: Cytochrome P450 Family 3 Subfamily A Member 4 (CYP3A4) small molecule antagonists: luciferase reporter qHTS assay (AID 1671201); note: nearly all actives have a fitted effect of over 50% in size; note: potency is the fitted concentration of half-maximal effect
Chain of Cytochrome P450 3A4 (Homo sapiens) (P08684 whole entry, looked up): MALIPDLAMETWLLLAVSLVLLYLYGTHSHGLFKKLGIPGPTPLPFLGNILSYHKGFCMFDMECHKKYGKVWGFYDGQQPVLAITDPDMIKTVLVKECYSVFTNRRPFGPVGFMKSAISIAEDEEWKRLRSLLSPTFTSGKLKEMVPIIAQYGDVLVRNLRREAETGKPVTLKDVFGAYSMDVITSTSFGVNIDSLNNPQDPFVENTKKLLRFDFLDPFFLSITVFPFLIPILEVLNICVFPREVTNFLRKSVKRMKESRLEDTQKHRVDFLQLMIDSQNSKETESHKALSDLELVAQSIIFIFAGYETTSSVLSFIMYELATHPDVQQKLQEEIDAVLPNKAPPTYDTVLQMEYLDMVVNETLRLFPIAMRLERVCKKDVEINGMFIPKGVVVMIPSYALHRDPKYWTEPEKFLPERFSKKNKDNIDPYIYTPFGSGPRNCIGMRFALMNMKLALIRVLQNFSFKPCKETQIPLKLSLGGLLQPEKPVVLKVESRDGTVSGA
How it was run: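 CYP3A4 activity was followed with a P450-Glo proluciferin substrate. Test compounds in DMSO were preincubated 10 min; NADPH regeneration then ran 1 h, and light output was read 20 min after detection reagent.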

| SMILES | Potency [1] | Potency [2] | Potency [3] | Potency [4] | Potency [5] | Potency [6] |
| --- | --- | --- | --- | --- | --- | --- |
| COc1cccc2sc(N)nc12 | 11.3 µM (active) | 56.7 µM (active) | inactive | 22.6 µM (active) | inactive | 10.1 µM (active) |
| C[CH2][Ge]([Cl])([CH2]C)[CH2]C | inactive | inactive | inactive | inactive | inactive | inactive |
| C=C[Si](C)(C)O[Si](C)(C)C=C | inactive | inactive | inactive | inactive | inactive | inactive |
| CC(=O)OC(C)c1ccccc1 (stereo not given) | inactive | inactive | inactive | inactive | inactive | inactive |
| CCC(C)N (stereo not given) | inactive | inactive | inactive | inactive | inactive | inactive |
| CC(=O)OCCCc1ccccc1 | inactive | inactive | inactive | inactive | inactive | inactive |
| CCCCCCCCCCCCOC(C)=O | inactive | inactive | inactive | inactive | inactive | inactive |
| Nc1cc(Cl)cc(S(=O)(=O)O)c1O | inactive | 41 µM (active) | 20.6 µM (active) | inactive | inactive | inactive |
| COc1ccc(OC)c(NC(=O)CC(C)=O)c1 | 31.7 µM (active) | 15.9 µM (active) | 31.7 µM (active) | 15.9 µM (active) | inactive | 22.4 µM (active) |
| Nc1nc(=O)n([C@@H]2O[C@H](CO)[C@@H](O)[C@@H]2F)cc1I | inactive | inactive | inactive | inactive | inactive | inactive |
| CC(=O)OC[C@H]1O[C@@H](OC(C)=O)[C@H](OC(C)=O)[C@@H]1OC(C)=O | inactive | inactive | inactive | inactive | inactive | inactive |
| CCOC(=O)OCC/C(SC(=O)OCC)=C(\C)N(C=O)Cc1cnc(C)nc1N | 2.45 µM (active) | inactive | inactive | inactive | inactive | – |
| FC(F)(F)/C(=N\OCC1OCCO1)c1ccc(Cl)cc1 | inactive | 1.59 µM (active) | 31.7 µM (active) | 2.24 µM (active) | inactive | inactive |
| CC1(N)CCC(C(C)(C)N)CC1 (stereo not given) | 20 µM (active) | inactive | inactive | inactive | inactive | inactive |
| Cc1cccc(NC(=S)N(C)C)c1 | inactive | 79.6 µM (active) | inactive | 35.6 µM (active) | inactive | inactive |
| O=P(O)(O)OCC(O)CO (stereo not given) | inactive | inactive | inactive | inactive | inactive | inactive |

| SMILES | Potency [1] | Potency [2] | Potency [3] | Potency [4] | Potency [5] | Potency [6] |
| --- | --- | --- | --- | --- | --- | --- |
| CC(C)(c1ccc(Oc2ccc3c(c2)C(=O)OC3=O)cc1)c1ccc(Oc2ccc3c(c2)C(=O)OC3=O)cc1 | 39.7 µM (active) | inactive | inactive | 70.6 µM (active) | inactive | inactive |
| Cc1cc(C)cc([N+](=O)[O-])c1 | inactive | inactive | inactive | inactive | inactive | inactive |
| CCCCOC(=O)C(C)OC(=O)CCC (stereo not given) | inactive | inactive | inactive | inactive | inactive | inactive |
| CCCCCCCCC(=O)OCC | inactive | inactive | inactive | inactive | inactive | inactive |
| Cc1ccccc1C | inactive | 81.7 µM (active) | inactive | – | inactive | inactive |
| CCc1nccnc1C | inactive | inactive | inactive | inactive | inactive | inactive |
| CC(=O)OC(C)(C)Cc1ccccc1 | inactive | inactive | inactive | inactive | inactive | inactive |
| CCC(C)(C)C1CCC(=O)CC1 | inactive | inactive | inactive | inactive | inactive | inactive |
| CC(C)COC(=O)COc1ccc(Cl)cc1Cl | inactive | 56.3 µM (active) | 31.7 µM (active) | 20 µM (active) | – | inactive |
| CCCCC(CC)C(=O)OC(C)C (stereo not given) | inactive | inactive | inactive | inactive | inactive | inactive |
| CCC(=O)c1ccc(O)cc1 | inactive | inactive | inactive | – | inactive | inactive |
| CCCOCCOCCOCCO | inactive | inactive | inactive | – | inactive | inactive |
| C=CCOCC(CO)(COCC=C)COCC=C | inactive | 0.717 µM (active) | 7.17 µM (active) | 25.5 µM (active) | inactive | 10.1 µM (active) |
| O=S(=O)(O)SSS(=O)(=O)O | inactive | 35.6 µM (active) | 71 µM (active) | 44.8 µM (active) | inactive | inactive |
| O=C(c1ccc2c(c1)C(=O)OC2=O)c1ccc2c(c1)C(=O)OC2=O | inactive | inactive | inactive | – | inactive | inactive |
